Calpain2 inh: inhibitors of pig calpain II. inhibition, % at 16 µM. purified calpain II, fluorogenic peptide substrate, 30 min. AID 1236. 0.37% of 220,000 active;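 active means inhibition above about 50%, limit read from the data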
ROMK mod: modulators of human ROMK potassium channel; P48048; Tet-inducible ROMK, thallium flux fluorescence; actives lie on both sides; B-score at 10 µM; 2% of 130,000 active;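 active means signal ratio slope over the read window, or its plate-corrected B-score, at least 3 SD from the plate mean, either direction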;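 further: B-score of the F/F0 ratio slope over 7 to 12 s after thallium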
Target sequence (P48048 whole entry, looked up): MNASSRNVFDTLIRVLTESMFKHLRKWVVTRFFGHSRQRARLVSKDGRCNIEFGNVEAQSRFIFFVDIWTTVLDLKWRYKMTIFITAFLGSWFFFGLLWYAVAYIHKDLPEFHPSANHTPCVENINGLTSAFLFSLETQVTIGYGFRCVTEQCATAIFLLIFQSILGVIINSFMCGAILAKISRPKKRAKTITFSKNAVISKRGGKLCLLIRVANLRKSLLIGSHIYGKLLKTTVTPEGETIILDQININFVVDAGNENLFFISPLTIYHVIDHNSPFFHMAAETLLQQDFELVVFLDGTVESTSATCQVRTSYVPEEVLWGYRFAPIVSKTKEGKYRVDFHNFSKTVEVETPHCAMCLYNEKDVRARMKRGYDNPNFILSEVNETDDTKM
Efa HMGR inh: inhibitors of class II HMG-CoA reductase from Enterococcus faecalis; 0.41% of 190,000 active; inhibition, % at 10 µM; purified E. faecalis HMGR, NADPH absorbance 340 nm kinetic; AID 1066;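 active means inhibition above a set limit, the median over all tested compounds plus 3 SD, cut at about 9.5% in these data; inconclusive means no clear call, values can overlap the other calls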;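 further: enzyme runs in reverse so mevalonate oxidation gives rising NADPH absorbance; 0% = complete reaction with DMSO and 100% = background rate lacking mevalonate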
HSV replic up: HSV replication enhancement | 0.005% of 220,000 active | HSV replication augmentation in cells, fold increase | maximum fold increase; in the data active means maximum fold increase above about 1.5; inconclusive means no clear call, values can overlap the other calls; tested in PC3 cells
Arbovirus anti: antivirals against arbovirus infection | arbovirus infection cell-based antiviral screen | inhibition, % at 10 µM | 0.37% of 200,000 active | AID 1251; in the data active means inhibition above about 30%
ROMK retest: retested hit modulating human ROMK potassium channel; shares compounds with ROMK mod; AID 1917; normalized thallium flux (F/F0 slope) at 10 µM; 54% of 3,000 active; ROMK thallium flux, fluorescence ratio; hits give low values;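 active means Flux at 10 µM at least 3 SD below or above vehicle control mean in one or both replicates; inconclusive means no clear call, values can overlap the other calls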
The depositor's hits bear a star; i = inactive; ? = inconclusive; . = no result shown. Most compounds without a hit are left out; they make up all but 2.1% or so of the library.

SMILES | Calpain2 inh | ROMK mod | Efa HMGR inh | HSV replic up | Arbovirus anti | ROMK retest
c1ccc(-c2[nH]c[n+](CC3CO3)c2-c2ccccc2)cc1 (stereo not given) | -147.0 | . | -2.4 | i | 1.4 | .
C/C(=C\c1ccc(N(C)C)cc1)[N+](=O)[O-] | -25.9 | -3.68* | 2.3 | . | 11.4 | 0.0512*
COc1ccccc1CCNC1CCC(C(C)(C)C)CC1 (stereo not given) | -0.2 | -5.83* | -4.5 | i | 21.6 | 0.0589*
O=P(CCl)(Nc1ccccc1)C(Cl)(Cl)Cl (stereo not given) | -6.2 | 0.396 | -1.8 | i | 0.2 | .
COC(=O)C1=C(c2cccc(OC)c2OC)C[C@@H]2CC[C@H]1N2C(=O)NC1CC1 | . | . | . | i | . | .
O=C(c1ccc2c(c1)ncn2C1CCCCC1)N1CCC2(CC1)OCCO2 | 18.0 | 2.41* | -4.8 | i | 0.0 | 0.0883
CC12CC[C@H]3[C@@H](CCC4(O)C[C@H](O)CCC34/C=N/NC(=O)Cc3ccccc3)C1(O)CCC2C1=CC(=O)OC1 (stereo not given in full) | 0.6 | . | . | i | . | 0.0855
CCN1C(=O)C(=Cc2ccc(N3CCOCC3)o2)C(=O)N(CC)C1=S | 8.7 | . | . | ? | . | 0.0545*
Cc1cccc(-n2c(=S)[nH]c3ccccc3c2=O)n1 | 0.2 | 2.5* | 3.5 | i | -0.2 | 0.0749
COc1cccc(C(=O)N2CCC3(CC2)OCCO3)c1 | -2.0 | 0.334 | . | i | . | .
CN(C)c1ccc(/C=C/[N+](=O)[O-])cc1 | -4.6 | -4.11* | -8.2 | i | -1.9 | 0.037*
CCOC(=O)c1nc2ccccc2c(=O)n1-c1ccc(C)cc1C | 19.8 | . | 0.1 | i | 5.7 | .
Cc1ccc(-n2cc(CNC(C)Cc3cnccn3)c(-c3cccc(C)c3)n2)cc1 (stereo not given) | 0.0 | -3.57* | -1.6 | i | -13.3 | 0.0605*
CC12CN3CCN(CC(C3)C1O)C2 (stereo not given) | -18.2 | . | -3.1 | i | 10.0 | 0.0767
Cc1cccc(C)c1NC1=NCCCCS1 | 9.9 | . | -4.4 | i | 0.2 | .
Cc1ccc(N2C(=O)NC(=O)/C(=C\C=C\c3ccco3)C2=O)cc1C | -16.6 | -8.65* | 0.6 | i | -1.1 | 0.0392*
C=CCN1C(=O)/C(=C\c2ccc(N3CCOCC3)o2)C(=O)NC1=S | -14.0 | -4.74* | -1.4 | ? | -2.0 | 0.052*
CCCCn1c(=O)c(C(=O)Nc2nnc(C(C)C)s2)c(O)c2ccccc21 | -225.5 | 1.24 | -2.4 | i | 12.8 | .
Cc1c(CCN)ccc2c1[nH]c1ccccc12 | 4.0 | -3.23* | . | i | . | 0.0656*
CC/C(=N\NC(=S)Nc1ccccc1)c1c(O)[nH]c(=O)[nH]c1=O | -6.1 | . | . | i | . | .
O=c1c2ccccc2nc(CNCC2CCCO2)n1-c1ccc(F)cc1 (stereo not given) | 0.1 | 1.13 | -0.5 | i | 3.0 | .
Cc1nc2ccccc2c(=O)n1-c1cc(F)ccc1F | -12.4 | 0.39 | 1.1 | i | 21.8 | .
CN(C)c1ccc(C(=O)c2ccc(N(C)C)cc2)cc1 | 7.8 | 1.94 | -1.9 | i | -10.3 | .
CN1C(=O)C(=Cc2ccc(N3CCOCC3)o2)C(=O)N(C)C1=S | 19.3 | . | -5.8 | ? | 4.7 | .
Cc1[nH]c2c(C(F)(F)F)cccc2c1CCN | -8.7 | -0.885 | -5.9 | i | -6.2 | .
SMILES | Calpain2 inh | ROMK mod | Efa HMGR inh | HSV replic up | Arbovirus anti | ROMK retest
Cc1cccc(-n2c(C)nc3ccccc3c2=O)n1 | -10.3 | 0.255 | -3.6 | i | 8.8 | .
O=c1[nH]c(=O)n(-c2cccc3ccccc23)c(O)c1/C=N/N1CCCCCC1 | -17.1 | . | . | i | . | .
CCOC(=O)c1cc2c(cn1)[nH]c1ccccc12 | -107.8 | . | -5.1 | i | 2.9 | ?
O=C1NC(=O)N(c2ccccc2)C(=O)/C1=C/C=C/c1ccco1 | 29.2 | -9.61* | . | i | . | 0.0461*
Cc1cccc(N2C(=O)NC(=O)/C(=C\C=C\c3ccco3)C2=O)c1 | -15.1 | -14.3* | . | i | . | 0.0459*
O=C(COc1ccccc1F)N1CCN(CCN2C(=O)c3cccc4cccc(c34)C2=O)CC1 | -16.1 | -0.04 | 0.6 | i | -3.6 | .
O=C1NC(=O)C(=Cc2ccc(Sc3ccccc3)o2)C(=O)N1 | -10.5 | . | . | i | . | .
CN1C(=O)C(=Cc2ccc(Sc3ccccc3)o2)C(=O)N(C)C1=O | -12.7 | -5.58* | 2.8 | i | -1.2 | 0.0565*
C/C=C1/CC(C)C(C)(O)C(=O)OCC2CCN3CCC(OC1=O)C23 (stereo not given) | 14.6 | 0.611 | -6.2 | i | 1.2 | .
CN1CCC(C)(O)C2CCCCC21 (stereo not given) | 6.3 | -11.1* | -0.9 | i | 5.8 | 0.082
O=C(COc1ccc(Cl)cc1)N1CCN(Cc2ccc([N+](=O)[O-])cc2)CC1 | 27.7 | -6.47* | -5.4 | i | 10.1 | 0.0489*
O=C1NC(=O)C(=Cc2coc3ccc(O)cc3c2=O)C(=O)N1 | -0.5 | . | . | i | . | 0.0428*
CCCCC(=O)N/N=C/c1c(O)n(CC)c(=S)[nH]c1=O | 15.2 | 1.88* | -1.3 | i | 3.5 | 0.0767
Cc1ccc(N2C(=O)NC(=O)/C(=C\C=C\c3ccco3)C2=O)cc1 | -8.9 | . | . | . | . | .
CCOP(=O)(CN(CC)CCNP(=O)(OCC)OCC)OCC | 21.3 | . | -2.5 | i | 0.3 | .
